Source: PubChem (National Center for Advancing Translational Sciences (NCATS))
This is one part of a sample in which hits are shown more often than they occur.
Marburg entry inh = Marburg virus entry inhibition; Marburg virus pseudotyped entry inhibition, cell reporter; Potency, µM (top dose mostly 37.8 µM), for inactives: at the highest dose activity change, negative = inhibition, most hits filed as inhibitors; 300,000 compounds, 1.8% hits; calls by dose curve; tested in HEK293 cells; further: potency means the concentration at half of the fitted maximal effect; on the % scale 0 is the no-effect control and ±100 the full control effect
AMA1-RON2 inh = AMA1-RON2 (P. falciparum) interaction inhibition | AlphaScreen AMA1-biotinylated RON2 peptide binding | Potency, µM (titrated, usually from 58.2 µM), for inactives: at the highest dose activity change, negative = inhibition, most hits filed as inhibitors | 360,000 compounds, 0.2% hits | AID 720542; active means well fitted inhibition curve with a large enough effect; inconclusive means small, poorly fitted or top-dose-only effect; inactive means no such curve, though single readings can be large or run the other way;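 further: potency means the concentration at half of the fitted maximal effect; 0% = vehicle wells and -100% = peptide control; nearly all actives have a fitted effect of over 45% in size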
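AMA1 (3D7) with his tag at 25 nM final met compounds first, then biotinylated RON2 peptide at 25 nM; detection used donor plus acceptor beads, 10 µg/mL apiece, read by AlphaScreen after 30 min at room temperature.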
Cycloheximide cs = counter-screen hit for Shiga toxin inhibitors, cycloheximide; cell reporter, cycloheximide protein synthesis inhibition counterscreen; max response, %; 300,000 compounds, 12% hits; AID 2314; in the data active means max response mostly above about 13%, no sharp cut-off; inactive means mostly below about 14%; further: read at 38.3 µM for the half of the compounds with a filed dose; 0% is about no effect
LASV entry inh = blocks Lassa virus binding to or entry into cells; Lassa virus pseudotype entry inhibition, cell reporter; Potency, µM (titrated, usually from 37.9 µM), for inactives: top-dose activity change, negative = inhibition, actives largely listed as inhibitors; 300,000 compounds, 1.2% hits; AID 540256; calls by dose curve; tested in HEK293 cells; further: potency means the concentration at half of the fitted maximal effect; on the % scale 0 is the no-effect control and ±100 the full control effect; nearly all actives have a fitted effect of over 50% in size
Shiga toxin inh = blocks Shiga toxin action in Vero cells. Vero cells, Shiga toxin protein synthesis inhibition reporter. inhibition, % at 38.7 µM. 290,000 compounds, 9.2% hits. AID 2315; in the data active means inhibition mostly above about 28%, no sharp cut-off; inactive means mostly below about 43%; further: 0% is about no effect
Active calls of the source: *; i = inactive; ? = inconclusive; nt = not tested or not shown; [ ] = dose if it differs, or a comment.

SMILES	Marburg entry inh	AMA1-RON2 inh	Cycloheximide cs	LASV entry inh	Shiga toxin inh
O=C(O)CN1C(=O)/C(=C\c2cc(Br)ccc2OCc2ccccc2Cl)SC1=S	-26%[46.1 µM]	7%	42*	?	77*
O=C(NNC(=S)NC(=O)c1sc2ccccc2c1Cl)c1ccc(Cl)cc1	?	48%	14*	-20%	12
Cc1ccc2cccc(NC(=S)NC(=O)c3ccccc3)c2n1	9%	31%	5	-4%	11
O=C(NC1CC1)c1ccc(-c2nc3ccccc3s2)s1	1.4µM*	-11%	24	1.3µM*	38*
Nc1ccc(-c2ncc(-c3ccccc3)o2)cc1	?	?	1	?	-6
O=C(Oc1ccc(-c2nnco2)cc1)c1ccco1	?	12%	nt	7%	nt
O=C(CN1C(=O)c2ccccc2C1=O)Nc1sc2c(c1C(=O)NCc1ccco1)CCCC2	7%[46.1 µM]	5%	4	1%	8
Cn1c(SCc2ccccc2)nnc1-c1ccc(O)cc1	6%	20%	31*	?	66*
CCOC(=O)N1CCN(c2ccc(C(F)(F)F)cn2)CC1	12%	12%	20*	?	28
CCOC(=O)N/N=C/C(Cl)=C/c1ccccc1	3%[46.1 µM]	-7%	38*	-5%	54*
COc1ccc(-c2csc(NNC3=NCCCCC3)n2)cc1	?	1%	29*	3%	26*
O=C(Nc1nc2ccccc2s1)c1ccc(Cl)s1	nt	13%	32*	nt	86*
C=CCn1c(SCC(C)=O)nc2scc(-c3ccco3)c2c1=O	-26%[46.1 µM]	-18%	1	-1%[46.1 µM]	3
CC(=O)Nc1nc2ccc(Br)cc2s1	?	-3%	21*	-26%	40
COc1ccc(-c2noc(-c3ccc(N4CCC(C)CC4)c([N+](=O)[O-])c3)n2)cc1OC	-11%[46.1 µM]	nt	nt	-10%[46.1 µM]	nt
COc1cccc(OC)c1OCc1cc(C2C3CCCC=C3C(C#N)=C(N)C2(C#N)C#N)c(C)cc1C (centres undefined)	?	32%	5	20µM*	-3
COc1ccc(NC2=Nc3cccc4cccc2c34)cc1	?	?	25*	-8%	50
CC(Cc1cccs1)NC(=S)Nc1ccc(F)cc1 (centres undefined)	?	5%	10*	?	51*
O=C(Nc1nc(-c2cccs2)cs1)c1ccc(Cl)s1	nt	0%	42*	nt	39*
Nc1ccc(Oc2ccc(F)cc2)nc1	nt	30%	-1	nt	-5
O=C(NC1=C(Cl)CCCC1)NC1CCCCC1Cl (centres undefined)	12%[46.1 µM]	nt	nt	nt	nt
C=CCSc1nc2c(cnn2-c2ccccc2)c(=O)n1N	?	38%	53*	?	63*
CC1SC(C)C(=O)N(CC(=O)NCc2ccc(F)cc2)C1=O (centres undefined)	1%	-2%	13*	nt	4
CCCOC(=O)c1ccc(NC(=O)C(=O)NCC2CCCO2)cc1 (centres undefined)	2%	-6%	-2	1%	-6
CCN(CC)S(=O)(=O)c1ccc2c(c1)nc(-c1ccccn1)n2C	0%[46.1 µM]	18%	23*	nt	83*
SMILES	Marburg entry inh	AMA1-RON2 inh	Cycloheximide cs	LASV entry inh	Shiga toxin inh
COc1ccc(Nc2ncnc3sccc23)c(OC)c1	0%	-25%	9	20%	18
CCC(=O)N1c2ccccc2CC1C(=O)NCCc1cc(OC)c(OC)c(OC)c1 (centres undefined)	nt	nt	nt	-1%[46.1 µM]	nt
CCOc1ccccc1CNC(=O)c1ccc(N2Cc3ccccc3Oc3ncccc32)s1	nt	nt	nt	-3%[46.1 µM]	nt
COc1cccc(/C=N/NC(=O)C(=O)Nc2ccccc2OC(F)(F)C(F)F)c1O	8.9µM*	52%	-5	?	22
Cc1nc2ccc(NC(=O)c3ccco3)cc2s1	?	1%	34*	-14%	104*
COc1ccc(Nc2cnn(-c3nc4ccccc4s3)c(=O)c2Cl)cc1	?	-6%	48*	-29%	76*
COc1ccc(NC2C[C@H]3CCCC(=O)N4CC[C@@H](C2)[C@@H]34)cc1 (some centres undefined)	nt	nt	-1	nt	i
CC1CC(=O)N(c2ccc(C(C)C)cc2)C(=O)C1	nt	3%	-1	nt	3
COc1ccc(-c2n[nH]c3c2C(c2ccc(OC)c(OC)c2)N(c2ccccc2)C3=O)cc1 (centres undefined)	7.3µM*	5%	-2	?	-12
O=C(C1CC(c2ccc(F)cc2)=NO1)N1CCCc2ccccc21 (centres undefined)	?	1%	0	-7%	17
CCOc1ccc(Nc2cc(C)c3ccccc3n2)cc1	nt	-6%	49*	nt	94*
Clc1ccc(CSc2nnc(-c3ccc4c(c3)OCO4)o2)cc1	?	13%	1	1%	-8
Cc1ccc(O)c(-c2cc3ccccc3[nH]2)c1	4%	?	28*	6%	33*
Cc1cccc(NC(=O)CCCc2ccccc2)c1C	?	-2%	23*	25%[46.1 µM]	32*
CCn1c2ccccc2c2cc(/C=N/n3cn[nH]c3=S)ccc21	10µM*	16%	1	5%	-8
CCC(=O)N1CCCC(C(=O)NS(=O)(=O)c2cc(C)c(Cl)cc2C)CC1 (centres undefined)	nt	22%	nt	nt	nt
COCCCNC(=O)CN(c1cccc(Cl)c1)S(C)(=O)=O	10%	-6%	0	-1%	-16
CCCSc1ncc(Cl)c(C(=O)Nc2c(C(=O)Nc3ccc(C)cc3)oc3ccccc23)n1	10%[46.1 µM]	nt	nt	8%[46.1 µM]	nt
O=C(N/N=C/c1ccc(O)cc1)c1cc(C2CC2)[nH]n1	0%[46.1 µM]	16%	12	21%[46.1 µM]	-30
CC1(C(=O)NS(=O)(=O)c2ccccc2C(F)(F)F)CCN1C(=O)CCC1CCCC1 (centres undefined)	nt	0%	nt	nt	nt
NNc1nc2sc3c(c2c(=O)n1-c1ccccc1)CCCC3	4%[46.1 µM]	82%	23*	-18%[46.1 µM]	75
CCN(CC)CCC(c1ccc(OC)cc1)c1c(OC)cc(OC)c2c(C)cc(=O)oc12 (centres undefined)	nt	nt	53*	nt	124*
O=C(CCn1c(=O)[nH]c2ccccc2c1=O)N1CCN(c2cccc(C(F)(F)F)c2)CC1	?	-2%	-1	-4%	-2
O=C(Cn1cnc2c(OCc3ccccc3)ncnc21)N[C@H](CO)Cc1cc2ccccc2[nH]1	nt	-3%	nt	nt	nt
Cn1ncc2c(N3CCN(c4ccccc4Cl)CC3)ncnc21	nt	nt	nt	4%[46.1 µM]	nt
SMILES	Marburg entry inh	AMA1-RON2 inh	Cycloheximide cs	LASV entry inh	Shiga toxin inh
COc1cccc2cc(-c3nc4ccccc4o3)c(=O)oc12	1%[46.1 µM]	3%	45*	?	106*
CC1CCCC(C)N1C(=O)COC(=O)c1n[nH]c(=O)c2ccccc12 (centres undefined)	-19%	0%	nt	21%	nt
Cc1ccc(SCc2cn3cccnc3n2)cc1	29%	-8%	41*	15%	57*
Cc1ccc(/C=N/N2CCN(c3ccccn3)CC2)cc1	16%[46.1 µM]	?	47*	?	64*
CC(O)C(C(=O)OCc1ccc([N+](=O)[O-])cc1)N1C(=O)c2ccccc2C1=O (centres undefined)	-11%	0%	0	-9%	24
CCOCCCNC(=O)C(c1ccc(C)cc1)N(Cc1cccs1)C(=O)c1ccccc1O (centres undefined)	?	1%	1	11µM*	-15
CS(=O)(=O)N1CCC(N2CCN(Cc3ccccc3)C(=O)C2=O)CC1	nt	nt	nt	20%[46.1 µM]	nt
CCc1ccc(NC(=O)c2cc(=O)c3ccc(C)c(C)c3o2)cc1	?	nt	nt	0%[46.1 µM]	nt
Cc1nc2c(C#N)c(-c3ccc(Cl)cc3)ccn2n1	4%[46.1 µM]	-10%	-3	5%[46.1 µM]	-6
